PubChem BioAssay (Tox21)
Inconclusive results are not listed. Active and inactive are the calls of the source. Unless noted, calls come from the whole dose curve.

Key:
[1] = Nuclear factor erythroid 2-related factor 2/antioxidant responsive element (Nrf2/ARE) small molecule agonists: qHTS cell viability counter screen in human keratinocytes (AID 1919968; active = well fitted curve in the direction sought with a large enough effect in the repeat runs; an effect the other way counts as inactive or inconclusive; note: nearly all actives have a fitted effect of over 55% in size; note: potency is the fitted concentration of half-maximal effect)
Outline: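 KeratinoSens cells (HaCaT keratinocytes stably carrying an ARE-luciferase reporter) were seeded at 1,500 cells/well and rested 5 h at 37 C/5% CO2. They were then exposed to compounds in DMSO for 23 h. Viability was read by CellTiter-Fluor fluorescence after 1 h.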

[2] = Nuclear factor erythroid 2-related factor 2/antioxidant responsive element (Nrf2/ARE) small molecule agonists: luciferase reporter gene qHTS assay in human keratinocytes (AID 1919969); note: nearly all actives have a fitted effect of over 35% in size; note: potency is the fitted concentration of half-maximal effect
[3] = target: KiSS-1 receptor (Homo sapiens) (UniProt Q969F8); assay: Human kisspeptin (KISS1R) small molecule agonists, calcium flux assay in KISS1R-HEK293 cells (AID 1920064; active = well fitted curve in the direction sought with a large enough effect in the repeat runs; an effect the other way counts as inactive or inconclusive)
KiSS-1 receptor (Homo sapiens), sequence (Q969F8 whole entry, looked up): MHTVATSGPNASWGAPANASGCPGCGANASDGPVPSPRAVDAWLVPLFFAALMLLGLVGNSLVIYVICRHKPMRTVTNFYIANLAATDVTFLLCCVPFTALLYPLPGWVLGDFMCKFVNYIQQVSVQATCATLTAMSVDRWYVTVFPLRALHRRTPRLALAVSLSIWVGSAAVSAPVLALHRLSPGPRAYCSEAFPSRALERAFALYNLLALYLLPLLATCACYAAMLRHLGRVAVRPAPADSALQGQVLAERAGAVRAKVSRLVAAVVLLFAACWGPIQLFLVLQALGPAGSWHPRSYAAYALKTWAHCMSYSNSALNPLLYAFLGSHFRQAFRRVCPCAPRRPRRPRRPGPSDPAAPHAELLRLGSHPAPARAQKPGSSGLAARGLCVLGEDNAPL
Outline: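 HEK293 cells stably expressing human KISS1R were plated 18 h at 37 °C, loaded with calcium dye for 1 h at 37 °C, then given compound by pin tool. Fluorescence (Ex/Em 480/540) was read kinetically for 3 min.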

[4] = G protein-coupled receptor (GPCR) small molecule agonists, calcium flux assay: HEK293 wild type cell line counter screen (AID 1920065)
Outline: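 Cells were plated and cultured 18 h at 37 C/5% CO2, then loaded with calcium dye for 1 h at 37 C. Compounds in DMSO were pin-transferred in agonist mode, and fluorescence (Ex/Em 480/540) was read kinetically for 3 min at 1 s intervals.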

[5] = p53 small molecule agonists, cell-based qHTS assay with human liver microsomes: qHTS cell viability counter screen (AID 1963579); note: nearly all actives have a fitted effect of over 45% in size; note: potency is the fitted concentration of half-maximal effect
Outline: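 Metabolic activation used human liver microsomes and NADPH, both 0.5 mg/mL final, over 16 hours at 37 C on p53RE-bla cells (4,000/well). Cytotoxicity measured by CellTiter-Glo luminescence, 30 min at room temperature.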

[6] = p53 small molecule agonists, cell-based qHTS assay with rat liver microsomes: qHTS cell viability counter screen (AID 1963580); note: nearly all actives have a fitted effect of over 45% in size; note: potency is the fitted concentration of half-maximal effect
Outline: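 Intracellular ATP, by CellTiter-Glo luminescence, defines viability. HCT-116 p53RE-bla cells, 4,000 per well, were compound-treated in the presence of rat liver microsomes and NADPH for 16 h at 37 C.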

[7] = p53 small molecule agonists, cell-based qHTS assay: qHTS cell viability counter screen (AID 1963581); note: nearly all actives have a fitted effect of over 45% in size
Outline: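 p53RE-bla HCT-116 cells were exposed to compounds for 16 h at 37 C; after the beta-lactamase FRET read in the same wells, CellTiter-Glo was added and luminescence (intracellular ATP) read after 30 min at room temperature.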

[8] = target: 5-hydroxytryptamine receptor 2A (Homo sapiens) (UniProt P28223); assay: 5-hydroxytryptamine receptor 2A (HTR2A) small molecule antagonists, cell-based qHTS assay (AID 1963586); note: nearly all actives have a fitted effect of over 45% in size; note: potency is the fitted concentration of half-maximal effect
5-hydroxytryptamine receptor 2A (Homo sapiens), sequence (P28223 whole entry, looked up): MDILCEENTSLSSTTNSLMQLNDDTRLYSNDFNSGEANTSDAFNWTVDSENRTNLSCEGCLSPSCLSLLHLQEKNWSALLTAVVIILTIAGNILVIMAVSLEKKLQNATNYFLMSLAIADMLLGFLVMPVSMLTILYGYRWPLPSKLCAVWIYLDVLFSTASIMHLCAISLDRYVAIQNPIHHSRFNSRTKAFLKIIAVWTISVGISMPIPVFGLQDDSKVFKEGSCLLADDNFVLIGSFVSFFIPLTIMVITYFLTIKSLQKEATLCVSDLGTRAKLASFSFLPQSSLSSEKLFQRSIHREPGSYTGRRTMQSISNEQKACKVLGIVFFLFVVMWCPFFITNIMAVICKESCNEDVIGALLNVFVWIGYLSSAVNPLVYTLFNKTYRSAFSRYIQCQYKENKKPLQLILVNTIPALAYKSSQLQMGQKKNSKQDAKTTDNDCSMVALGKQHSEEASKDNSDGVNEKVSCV
Outline: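 Antagonist-mode intracellular calcium assay: DOI (4 nM) added after 5 min compound pre-incubation at room temperature to dye-loaded HTR2A-CHO cells. Fluorescence followed for 3 min, sampled every second.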

[9] = target: 5-hydroxytryptamine receptor 2A (Homo sapiens) (UniProt P28223); assay: 5-hydroxytryptamine receptor 2A (HTR2A) small molecule agonists, cell-based qHTS assay (AID 1963587); note: nearly all actives have a fitted effect of over 30% in size; note: potency is the fitted concentration of half-maximal effect
Outline: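 Kinetic calcium-flux fluorescence (2 min, 1 sec intervals) after compound addition in agonist mode. HTR2A-CHO cells were cultured 18 h, then dye-loaded 1 h at 37 C.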

[10] = target: Muscarinic acetylcholine receptor M1 (Homo sapiens) (UniProt P11229); assay: Cholinergic receptor muscarinic 1 (CHRM1) small molecule antagonists, cell-based qHTS assay (AID 1963588); note: nearly all actives have a fitted effect of over 40% in size
Muscarinic acetylcholine receptor M1 (Homo sapiens), sequence (P11229 whole entry, looked up): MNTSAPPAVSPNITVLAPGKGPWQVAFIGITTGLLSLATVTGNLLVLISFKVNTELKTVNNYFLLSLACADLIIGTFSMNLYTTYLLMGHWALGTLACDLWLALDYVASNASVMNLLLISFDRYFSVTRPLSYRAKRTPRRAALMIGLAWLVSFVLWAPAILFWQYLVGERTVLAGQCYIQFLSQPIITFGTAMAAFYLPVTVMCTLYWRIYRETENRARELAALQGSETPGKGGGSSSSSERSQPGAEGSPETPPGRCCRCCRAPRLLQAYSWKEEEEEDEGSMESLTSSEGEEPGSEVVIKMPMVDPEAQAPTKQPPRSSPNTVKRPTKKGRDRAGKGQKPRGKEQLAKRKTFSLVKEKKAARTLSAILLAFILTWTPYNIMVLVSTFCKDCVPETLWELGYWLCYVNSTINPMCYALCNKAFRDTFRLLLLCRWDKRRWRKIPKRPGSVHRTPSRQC
Outline: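 CHRM1-CHO calcium-flux assay, antagonist mode. Cells were seeded 18 h, dye-loaded 1 h at 37 C and given compound for 5 min at RT, then acetylcholine was added at 50nM. FDSS fluorescence was read 3 min; 15 concentrations, three runs.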

[11] = target: Muscarinic acetylcholine receptor M1 (Homo sapiens) (UniProt P11229); assay: Cholinergic receptor muscarinic 1 (CHRM1) small molecule agonists, cell-based qHTS assay (AID 1963589); note: nearly all actives have a fitted effect of over 35% in size
Outline: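 CHO cells stably expressing human CHRM1, seeded 18 h at 37 C/5% CO2, dye-loaded 1 h at 37 C, then given compound in agonist mode; intracellular calcium fluorescence read kinetically at 1 s intervals. Fifteen concentrations, three independent runs.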

[12] = cAMP Responsive Elements (CRE) small molecule agonists, cell-based qHTS assay (AID 1963590)
Outline: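 CRE-bla HEK 293T cells in DMEM with 10% dialyzed FBS, NEAA, pyruvate and 25 mM HEPES were plated 18 h at 37 C/5% CO2, then exposed to compounds in DMSO for 3 h before LiveBLAzer B/G FRET substrate addition.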

[13] = cAMP Responsive Elements (CRE) small molecule antagonists, cell-based qHTS assay (AID 1963591; active = well fitted inhibition curve with a large enough effect in the signal ratio in the repeat runs, not every such curve was filed as active; the % refers to the signal ratio)
Outline: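 CRE-bla HEK293T cells were plated 18 h at 37 °C/5% CO2, pinned with compound in DMSO, then stimulated with NKH477 at 0.25 uM final for 3 h. LiveBLAzer B/G FRET substrate was added and plates incubated 2 h at room temperature.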

[14] = target: Beta-2 adrenergic receptor (Homo sapiens) (UniProt P07550); assay: Adrenergic beta2 receptor (ADRB2) small molecule antagonists, cell-based qHTS assay (AID 1963592); note: nearly all actives have a fitted effect of over 50% in size; note: potency is the fitted concentration of half-maximal effect
Beta-2 adrenergic receptor (Homo sapiens), sequence (P07550 whole entry, looked up): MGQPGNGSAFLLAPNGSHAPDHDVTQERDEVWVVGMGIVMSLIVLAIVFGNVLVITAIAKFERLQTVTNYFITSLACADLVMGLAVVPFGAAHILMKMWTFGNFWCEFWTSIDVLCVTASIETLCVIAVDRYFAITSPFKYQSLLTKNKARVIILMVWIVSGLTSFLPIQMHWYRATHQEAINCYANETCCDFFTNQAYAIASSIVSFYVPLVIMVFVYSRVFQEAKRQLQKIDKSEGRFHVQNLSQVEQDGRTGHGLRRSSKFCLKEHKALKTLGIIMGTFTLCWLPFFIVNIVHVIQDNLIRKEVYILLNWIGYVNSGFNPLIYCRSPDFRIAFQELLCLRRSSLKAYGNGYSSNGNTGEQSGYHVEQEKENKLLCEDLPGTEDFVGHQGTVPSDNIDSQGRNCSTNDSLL
Outline: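 Cells (CHO, stable ADRB2 overexpression) incubated 18-20hr at 37C; compounds added from DMSO; agonist mix (1nM isoproterenol, 100uM IBMX, 25uM Ro-20-1724) added; 0.5hr RT; d2-cAMP and anti-cAMP-cryptate added; 1hr RT; 665/615 nm read.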

[15] = target: Beta-2 adrenergic receptor (Homo sapiens) (UniProt P07550); assay: Adrenergic beta2 receptor (ADRB2) small molecule agonists, cell-based qHTS assay (AID 1963593);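 note: CHO cells stably overexpressing human ADRB2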
Outline: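 CHO cells stably over-expressing ADRB2 were plated overnight at 37C, then dosed with compounds plus a stimulation mix containing 100uM IBMX and 25uM Ro-20-1724 for 0.5hr at room temperature. cAMP was measured by HTRF competition, 1hr.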

[16] = target: D(2) dopamine receptor (Homo sapiens) (UniProt P14416); assay: Dopamine D2 receptor (DRD2) small molecule agonists, cell-based qHTS assay (AID 1963594); note: nearly all actives have a fitted effect of over 35% in size; note: potency is the fitted concentration of half-maximal effect
D(2) dopamine receptor (Homo sapiens), sequence (P14416 whole entry, looked up): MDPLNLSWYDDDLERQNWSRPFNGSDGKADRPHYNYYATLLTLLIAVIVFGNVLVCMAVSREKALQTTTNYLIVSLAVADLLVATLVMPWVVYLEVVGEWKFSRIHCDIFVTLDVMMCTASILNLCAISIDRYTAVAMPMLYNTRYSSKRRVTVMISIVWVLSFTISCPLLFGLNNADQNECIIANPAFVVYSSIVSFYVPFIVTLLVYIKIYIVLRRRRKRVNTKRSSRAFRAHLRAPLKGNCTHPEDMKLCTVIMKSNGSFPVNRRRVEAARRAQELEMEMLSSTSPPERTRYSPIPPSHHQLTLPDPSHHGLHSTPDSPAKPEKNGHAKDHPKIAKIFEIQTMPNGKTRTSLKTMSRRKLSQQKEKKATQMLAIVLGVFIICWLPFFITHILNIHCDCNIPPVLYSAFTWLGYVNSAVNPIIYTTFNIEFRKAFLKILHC
Outline: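 cAMP accumulation in DRD2-HEK293 cells measured by HTRF after 1 h detection; compounds added 10 min before NKH477 (200nM […]) forskolin-analogue stimulation, 30 min at room temperature, with Ro20-1724 present at 0.1 mM final.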

[17] = target: D(2) dopamine receptor (Homo sapiens) (UniProt P14416); assay: Dopamine D2 receptor (DRD2) small molecule antagonists, cell-based qHTS assay (AID 1963595; active = well fitted inhibition curve with a large enough effect in the signal ratio in the repeat runs, with a control signal flat; the % refers to the signal ratio)
Outline: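 Human DRD2 antagonist qHTS measuring cAMP by HTRF. The cells are exposed to compound for 10 min, then to NKH477 (200 nM) and quinpirole (12 nM) for 30 min at RT, with Ro20-1724 (0.1 mM) present throughout.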

[18] = p53 small molecule agonists, cell-based qHTS assay with human liver microsomes (AID 1963577);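 note: p53 response element beta-lactamase reporter cells with liver microsomes plus NADPH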
Outline: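 With metabolic activation: human liver microsomes (0.5 mg/mL final) plus NADPH (0.5 mg/mL final) added alongside compounds to p53RE-bla cells; 16 h 37 C exposure; beta-lactamase read by LiveBLAzer fluorescence.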

[19] = p53 small molecule agonists, cell-based qHTS assay with rat liver microsomes (AID 1963578)
Outline: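 Metabolic activation by rat liver microsomes and NADPH, each 0.5 mg/mL final, added right after compounds to p53RE-bla reporter cells (4,000/well, plated 5 h earlier). 16 h at 37 C, then LiveBLAzer substrate for 2 h at room temperature in the dark; fluorescence read-out.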

[20] = p53 small molecule agonists, cell-based qHTS assay (AID 1963582; active = well fitted activation curve with a large enough effect in the signal ratio in the repeat runs, not every such curve was filed as active; the % refers to the signal ratio)
Outline: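 p53RE-bla beta-lactamase reporter cells rested 5 h at 37 C/5% CO2, then received compounds in DMSO by pin transfer and were incubated 16 h at 37 C. LiveBLAzer B/G FRET substrate was loaded for 2 h at room temperature before fluorescence reading.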

Measured: Potency

O=P(O)(O)c1ccccc1
not listed: [18] | [19] | [20]
inactive: all other assays above

Clc1ccc(C(Cl)(Cl)Cl)cc1Cl
not listed: [2]
inactive: all other assays above

C=CC(=O)NCNC(=O)C=C
active: [2] 61.1 µM
inactive: [1] | [3] | [4] | [8] | [9] | [10] | [11] | [12] | [16]

C=CC(=O)N(C)C
not listed: [4] | [9] | [13]
inactive: all other assays above

Oc1cc(Cl)cc(Cl)c1
not listed: [4] | [12] | [15]
inactive: all other assays above

O=[N+]([O-])c1ccc(Cl)c(Cl)c1Cl
not listed: [2] | [15]
inactive: all other assays above

O=C(O)c1cc(I)cc(I)c1I
not listed: [4] | [9] | [12] | [13] | [17] | [20]
inactive: all other assays above

O=C1OC(=O)C2C1C1(Cl)C(Cl)=C(Cl)C2(Cl)C1(Cl)Cl (stereo not drawn)
not listed: [15] | [18] | [19] | [20]
inactive: all other assays above

CCC1(C2=NCCN2)Cc2ccccc2O1 (stereo not drawn)
not listed: [6] | [16] | [18] | [19] | [20]
inactive: all other assays above

CCOP(=O)(NC(C)C)Oc1ccc(SC)c(C)c1 (stereo not drawn)
inactive: [1] | [3] | [4] | [6] | [20] | [8] | [10] | [11] | [17]
active: [2] 15.4 µM

CC1(C)CCC(Cc2ccc(Cl)cc2)C1(O)Cn1cncn1 (stereo not drawn)
active: [5] 45.8 µM | [8] 16.8 µM | [9] 49 µM
inactive: [1] | [2] | [3] | [4] | [6] | [7] | [10] | [11] | [16]

CCC1(c2ccccc2)C(=O)N(COC)C(=O)N(COC)C1=O
active: [16] 10.6 µM
not listed: [4] | [17] | [18] | [19] | [20]
inactive: all other assays above

Fc1cccc(Cl)c1CCl
not listed: [4] | [9] | [15] | [16] | [18] | [19] | [20]
inactive: all other assays above

CCCN1CCC[C@@H]2Cc3nc(N)ncc3C[C@H]21
active: [9] 8.49 µM
not listed: [3] | [16] | [19]
inactive: all other assays above

CCOP(=O)(Sc1ccccc1)Sc1ccccc1
active: [2] 61.1 µM
not listed: [7] | [18] | [19] | [20]
inactive: all other assays above

Cc1cc(C(F)(C(F)(F)F)C(F)(F)F)ccc1NC(=O)c1cccc(I)c1C(=O)NC(C)(C)CS(C)(=O)=O
not listed: [7] | [17] | [18] | [19] | [20]
inactive: all other assays above

CCC1(c2cccc(O)c2)CCCCN(C)C1 (stereo not drawn)
not listed: [8] | [14] | [15] | [18] | [19] | [20]
inactive: all other assays above

NC(=O)CI
not listed: [2]
inactive: all other assays above

O=C1C=CC(=O)c2ccccc21
inactive: [3] | [18] | [19] | [7] | [20] | [8] | [10] | [11] | [16]
active: [1] 15.4 µM | [2] 6.11 µM | [6] 20.4 µM | [9] 21.9 µM

CCCCCCCCP(=O)(O)O
not listed: [4] | [13] | [20]
inactive: all other assays above

C[C@@H](N)[C@@H](O)c1ccccc1
not listed: [6] | [12] | [13] | [14] | [16] | [18] | [19] | [20]
inactive: all other assays above

CCOP(=S)(OCC)Oc1ccc(S(C)=O)cc1 (stereo not drawn)
not listed: [10] | [13] | [15] | [18] | [19] | [20]
inactive: all other assays above

CC1(C)CON(Cc2ccccc2Cl)C1=O
not listed: [2] | [15]
inactive: all other assays above

O=C(O)C(O)C(O)C(=O)O (stereo not drawn)
not listed: [8] | [11] | [13] | [17] | [18] | [19] | [20]
inactive: all other assays above

COc1ccc(OC)c(CC(C)N)c1 (stereo not drawn)
active: [14] 65.6 µM
not listed: [8] | [9] | [12] | [15] | [17] | [18] | [19] | [20]
inactive: all other assays above

c1ccc(OCC2CO2)cc1 (stereo not drawn)
not listed: [2]
inactive: all other assays above

CCS(=O)(=O)c1cccnc1S(=O)(=O)NC(=O)Nc1nc(OC)cc(OC)n1
not listed: [2] | [10] | [11]
inactive: all other assays above

Cn1sc(Cl)cc1=O
active: [9] 54.9 µM
not listed: [2] | [8] | [16]
inactive: all other assays above

CC(=O)OC(c1ccccc1)C(Cl)(Cl)Cl (stereo not drawn)
not listed: [2] | [8] | [12] | [13] | [14]
inactive: all other assays above

C=CC(=O)OC
not listed: [2] | [13] | [15]
inactive: all other assays above
